Where “and” joins values, the source holds several entries; their conditions need not be identical. Identical values can stand only once. The panel holds about 83,000 compounds, 20% with a hit somewhere; the sample as a whole holds those more often.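 96-well plates, one dose, 48 hours. Percent growth reported; active if below 10.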 Calls of active or inactive are those of the source.

The test system of the assay is MDA-MB-468 breast. Briefly: NCI-60 one-dose screen, 48 h (100 = growth as untreated, 0 = no growth, -100 = all killed). To be noted: 10 µM unless noted.
For the compound `COC(=O)[C@]1(C)CCC[C@]2(C)[C@H]3C[C@H]4C(C(C)C)=C[C@]3(CC[C@H]21)[C@H]1[C@@H]4[C@@H](OCCC#N)CC[C@@H]1OCCC#N`, the growth is -6.32% (active). In the case of `CC(=O)c1ccc(-n2c(-c3cc(-c4ccsc4)n[nH]3)n[nH]c2=S)cc1` it was 97.3% (inactive); in that of `Nc1nc(SCc2cccc([N+](=O)[O-])c2)c2[nH]cnc2n1`, 64.5% (inactive); in that of `CCc1ccc(CNc2ccc(N3CCOCC3)c(C(=O)O)c2)cc1`, 101% (inactive). In the case of `CC(=O)c1cc(O)ccc1O` it was 98.3% (inactive); in that of `COc1cc2c(C#N)n3c(c2cc1OC)C(=O)C(c1ccccc1)Oc1ccccc1-3` (stereo not given), 74.5% (inactive). `CC(=O)c1sc2sc(C(C)=O)c(C)c2c1C`: the growth was 61.4% (inactive).

For `COc1nc2c(cc1S(=O)(=O)c1ccccc1)CCc1c-2cnn1Cc1ccccc1`, the growth is 45.7% (inactive). For `COc1ccc2c(c1)c(-c1nc(-c3c[nH]c4ccncc34)cs1)cn2C` the value was -60.8% (active). In the case of `CCCn1c(=S)sc2c(NNC(C)=O)nc(C)nc21` it was 93.1% (inactive); in that of `C=C1C(=O)O[C@H]2[C@H]1CC/C(CNC(=O)c1c[nH]c3ccc(F)cc13)=C\CC[C@@]1(C)O[C@@H]21`, -55.8% (active). For `CC(N)C(Cc1ccc(Cl)cc1)c1ccc(Cl)cc1` (stereo not given) the value was 41.6% (inactive); for `S=C1SCN(Cc2ccccc2)CN1Cc1ccco1`, 31.9% (inactive); for `NC1(N)C=CC2=C(C=C1)C1(N)C3=C(C=CC(N)(N)C=C3)N2C2(N)C3=C(C=CC(N)(N)C=C3)N1C1=C2C=CC(N)(N)C=C1`, 72.3% (inactive). On to `CCOC(=O)c1cc(C(=O)c2ccc(OC)c(OC)c2)n2c1ccc1ccc3cccnc3c12`, for which the growth was 38.5% (inactive). In the case of `O=C1/C(=C/c2ccccc2)COc2ccc(O)cc21` it was 87.8% (inactive); in that of `NC1=NC(c2ccc(Cl)cc2)C2=C(N1)/C(=C/c1ccc(Cl)cc1)CCC2` (stereo not given), 62.2% (inactive); in that of `CN(Cc1ccccc1)c1nc(Cl)c(C2CC(c3ccc(F)cc3)=NN2C=O)s1` (stereo not given), 77.5% (inactive). For `COc1cccc(-c2nc3sccn3c2-c2ccnc(NCCCNS(=O)(=O)c3cccc(Cl)c3)c2)c1` the value was 24.6% (inactive); for `N#Cc1c(-c2ccc(F)cc2)nc(N/N=C/c2cccc(O)c2)nc1N1CCOCC1`, 81.1% (inactive). For `COc1ccc(COC(=O)CC(C)C)cc1` the value was 102% (inactive); for `CC(C)C1C2=C(NCCN1C(=O)c1ccncc1)C(C)(C)N(Cc1ccccc1)C2=O` (stereo not given), 110% (inactive). With `Cc1csc(/N=C(N)/N=C(\N)c2cccc(C#N)c2)n1`, the growth is 101% (inactive). In the case of `O=c1nc(NO)[nH]c(=O)n1Cc1ccc(F)cc1` it was 107% (inactive); in that of `CCc1cc2c(c3ccc(C(=O)CBr)cc13)CCCC2`, 111% (inactive); in that of `O=C1CCCCN1c1ccc(C2=NCCCN2)cc1`, 82.2% (inactive). For `COc1cccc(Cn2c(-c3nonc3N)nc3ccccc32)c1` the value was -12.2% (active); for `CC1(C)NCCC[C@]2(C)[C@H]3CC[C@@H]4[C@H]5[C@H](C(=O)/C=C/c6ccccn6)CC[C@]5(CO)CC[C@@]4(C)[C@]3(C)CC[C@@H]12`, 5.83% (active); for `CCS/C(Nc1ccccc1)=C(\C#N)C(=O)N/N=C/c1ccc(Cl)cc1Cl`, 19.6% (inactive).

In the case of `C=C1CC[C@H]2[C@@](C)(CCC3OC(c4ccc(OCc5cn(C6CC(OC(C)=O)C(OC(C)=O)C(COC(C)=O)O6)nn5)cc4)OC[C@]32C)[C@@H]1/C=C/C1=CCOC1=O` (stereo not given in full), the growth is 47.3% (inactive).

As to `NS(=O)(=O)c1cc2c(cc1Cl)NC(C(Cl)Cl)NS2(=O)=O` (stereo not given), the growth was 101% (inactive) and 108% (inactive). In the case of `COc1ccc(-c2nc(Nc3cc(C)[nH]n3)c3ccccc3n2)cc1` it was 47.3% (inactive).

Turning to `CCOC(=O)c1sc2ncc(-c3ccc(C)cc3)n2c1C`, the growth is 102% (inactive).

Consider `CNC(=O)c1cc(Oc2ccc3nc(NC(=O)Nc4ccc(CN5CCOCC5)c(C(F)(F)F)c4)sc3c2)ccn1`, for which the growth is -17.2% (active). In the case of `O=S(=O)(O)c1ccc2c(c1)Sc1cc(S(=O)(=O)O)ccc1O2` it was 107% (inactive); in that of `COc1ccc2nc(-c3ccc(Cl)cc3)cc(-c3nnc(SCC(=O)Nc4ccc(C(C)=O)cc4)n3-c3ccccc3)c2c1`, 91.2% (inactive); in that of `Cn1c(=O)c2c3c(oc2c2ccccc21)C(=O)c1ccccc1C3=O`, -9.91% (active). For `NC(=S)N1N=C(c2ccccc2)CC1c1cn(-c2ccccc2)nc1-c1ccc(OCc2ccccc2)cc1` (stereo not given), the growth is 102% (inactive). For `Cc1nc2ncc(-c3ccc4ncnc(NCc5ccccc5)c4c3)cc2[nH]1` the value was 11.1% (inactive). For `CC1(C)CC[C@]2(C(=O)NCCNCCN)CC[C@]3(C)C(=CC[C@@H]4[C@@]5(C)CCC(=O)C(C)(C)[C@@H]5CC[C@]43C)[C@@H]2C1` the value was -67% (active).

The values above are taken from PubChem BioAssay (NCI).
